Compounds with a hit are over-represented: about 5.4% of the library has one in this group of screens.
PP5 inh – PP5 phosphatase inhibitors, primary screen, biochemical, fluorescence; Serine/threonine-protein phosphatase 5 (Homo sapiens), P53041; purified PP5c, OMFP substrate fluorescence; inhibition, % at 6.7 µM; 0.18% of 320,000 active; AID 1987, 2009;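 active = inhibition above the campaign's mean inhibition across all tested compounds plus 3 SD, cut at about 9.5% in these data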
Calb FLC – C. albicans growth inhibition with fluconazole, primary screen, CaCi-2 strain, Alamar Blue fluorescence. C. albicans CaCi-2 (fluconazole-resistant clinical isolate) + fluconazole, 48 h. growth inhibition, % (test concentration not listed). 0.57% of 300,000 active;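 active = growth inhibition above about 58% in most replicates, limit read from the data, passing the limit was not always enough; inconclusive = exactly half the replicates above a set limit; inactive = most replicates below a set limit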;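 also: all wells also contain fluconazole at 8 µg/ml as a sub-toxic cotreatment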
ALR H2O2 inh – inhibitors of human ALR sulfhydryl oxidase, primary screen, biochemical, H2O2 detection, HRP-luminol luminescence, single point; FAD-linked sulfhydryl oxidase ALR (Homo sapiens), P55789; purified ALR, DTT oxidation; inhibition, % (no concentration beside the values); 3.8% of 290,000 active;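 active = mean replicate inhibition above about 79%, with every replicate also reaching it, limit read from the data; inconclusive = only one of the two criteria met; inactive = mean below limit and not every replicate reaching it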
Target sequence (P55789 whole entry, looked up): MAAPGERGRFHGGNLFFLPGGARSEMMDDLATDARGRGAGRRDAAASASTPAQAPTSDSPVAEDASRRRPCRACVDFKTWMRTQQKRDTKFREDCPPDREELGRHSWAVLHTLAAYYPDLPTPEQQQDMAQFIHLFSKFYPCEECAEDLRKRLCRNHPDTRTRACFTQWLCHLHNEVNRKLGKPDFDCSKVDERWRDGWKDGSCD
CSC inhib – cancer stem cell viability inhibitors, primary screen, luminescence; 1.1% of 300,000 active; inhibition, % at 7.5 µM; cancer stem cell-like cells viability; in the data active = inhibition above about 75%; inconclusive = no clear call, values can overlap the other calls; tested in HMLE shEcad cells
PP1 inh – PP1-alpha phosphatase inhibitors, primary screen, counter-screen for PP5 inhibitor project, biochemical, fluorescence, OMFP substrate, single point; 0.9% of 320,000 active; Serine/threonine-protein phosphatase PP1-alpha catalytic subunit (Homo sapiens), P62136; inhibition, % at 6.7 µM; AID 2235, 2010; purified PP1alpha;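 active = inhibition above the mean inhibition of all tested compounds plus 3 SD, computed separately for each screening campaign, cut at about 15% in these data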
PP1 confirm – PP1 phosphatase inhibitors, confirmation, biochemical, fluorescence, OMFP substrate, triplicate; 52% of 1,900 active; inhibition, % at 6.7 µM; purified PP1alpha; shares compounds with PP1 inh;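 active = mean PP1 inhibition above a set limit taken from the earlier primary screen, cut at about 15% in these data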
PP5 counter – PP5 phosphatase inhibition by PP1 hits, confirmation, counter-screen for PP1 inhibitor project, biochemical, fluorescence, triplicate; shares compounds with PP1 inh; purified PP5c, OMFP fluorescence; inhibition, % at 6.7 µM; 4% of 1,900 active; AID 2360, 2010;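 active = mean PP5 inhibition over triplicate wells above about 9.5% taken from the earlier PP1 screen, limit read from the data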
A number is an active result; i = inactive; ? = inconclusive; nt = no result shown.

SMILES	PP5 inh	Calb FLC	ALR H2O2 inh	CSC inhib	PP1 inh	PP1 confirm	PP5 counter
C=CCNC(=S)N1CCN(CCN=CC2=C(O)CC(c3ccc(Cl)cc3)CC2=O)CC1 (stereo not drawn)	i	i	i	i	i	nt	nt
COc1cnc(-c2ccccn2)nc1N(C)c1ccccc1	i	?	nt	98	28	28	i
Clc1ccc(SCc2cc(N3CCOCC3)nc(-c3ccccn3)n2)cc1	i	i	i	i	24	32	i
O=C(CSC1=NS(=O)(=O)c2cc(F)ccc2N1)Nc1ccccc1	i	i	nt	i	i	nt	nt
O=c1nccc(N/N=C/c2cccc(O)c2)[nH]1	i	i	i	i	i	nt	nt
O=C(NCc1ccc2c(c1)OCO2)C12CN(Cc3ccccc3)CC1C(c1cccc([N+](=O)[O-])c1)=NO2 (stereo not drawn)	i	i	i	i	25	i	i
Cc1cc(C)c2c(=O)[nH]c(SCC(=O)Nc3ccccc3)nc2n1	i	i	i	i	i	nt	nt
O=C1CC(=O)N(CCNc2ncc(C(F)(F)F)cc2Cl)C(=O)N1	i	i	nt	i	29	i	i
CC(C)C(NC(=O)C1CCCCC1)C(=O)NC1=NCCS1 (stereo not drawn)	i	i	i	i	i	nt	nt
CCNC(=O)Nc1nc2ccccc2s1	i	?	i	i	i	nt	nt
CCOc1cccc(C2C(C(=O)c3ccc(C)o3)=C(O)C(=O)N2c2nccs2)c1 (stereo not drawn)	i	i	i	i	22	i	i
O=C(NCCCC(NC(=O)OCc1ccccc1)C(=O)O)OCc1ccccc1 (stereo not drawn)	i	i	i	i	i	nt	nt
c1ccn2cc(CSc3nnc4ccccn34)nc2c1	i	i	i	i	i	nt	nt
Cc1ccccc1/C(N)=N/O	i	i	nt	i	i	nt	nt
Fc1ccc2cnc(-c3ccccc3)c(-c3cccc(C(F)(F)F)c3)c2c1	i	nt	i	i	i	nt	nt
COC(=O)c1ccc(OC(=O)CS(=O)c2ccccc2[N+](=O)[O-])cc1 (stereo not drawn)	i	i	i	i	i	nt	nt
CCOC(=O)c1c(C(F)(F)F)cc(-c2ccc(F)cc2)nc1C	i	i	nt	i	i	nt	nt
Cn1cc(C(=O)N/N=C/c2c(O)ccc3ccccc23)ccc1=O	i	i	i	94.4	26.9	28.9	i
O=C(c1c[nH]c2ccccc12)C(O)C(c1ccccc1)N1CCOCC1 (stereo not drawn)	i	i	i	i	i	nt	nt
CC(=O)Cc1nsc(NC(=O)c2ccc(-c3cccc(Cl)c3)o2)n1	i	i	i	i	29	i	i
O=C(COc1ccccc1)N1CCN(S(=O)(=O)c2ccc(Br)cc2)CC1	i	i	i	i	22	i	i
Cn1c(=O)n(/N=C/c2ccccc2)c2ccccc21	i	i	i	i	i	nt	nt
Cc1cccc(OCC(=O)N/N=C\C=C\c2ccc3c(c2)OCO3)c1C	i	i	i	i	i	nt	nt
COc1ccc2[nH]c3c(=O)n(CCCCC(=O)N4CCCC4)c(=S)[nH]c3c2c1	i	i	i	i	36.2	32.8	i
COc1cccc(NC(=S)NNC(=O)Cn2nc([N+](=O)[O-])cc2C)c1	i	i	i	i	i	nt	nt
CCc1ccc2nc(N3C(=O)C(O)=C(C(=O)c4ccco4)C3c3cccs3)sc2c1 (stereo not drawn)	i	i	i	i	29	24	i
O=C(Nc1ccccc1C(=O)O)c1cccc(S(=O)(=O)Nc2ccc(Br)cc2)c1	i	i	99	i	18	i	i
